From ChEMBL document CHEMBL5724796, “Tm Shift (DSF) assay results for EUbOPEN Chemogenomics Library” (2024)

What was measured:
Conditions in all cases: Compound concentration 20.0 uM
[1] = target: Tyrosine-protein kinase ABL1 (Homo sapiens) (UniProt P00519)
[2] = target: Bromodomain-containing protein 4 (Homo sapiens) (UniProt O60885)
[3] = target: Cyclin-dependent kinase 2 (Homo sapiens) (UniProt P24941)
[4] = target: Casein kinase I isoform delta (Homo sapiens) (UniProt P48730)
[5] = target: Glycogen synthase kinase-3 beta (Homo sapiens) (UniProt P49841)
[6] = target: Mitogen-activated protein kinase 1 (Homo sapiens) (UniProt P28482)
[7] = target: T1, Aurora kinase A (Homo sapiens) (UniProt O14965)
T1 sequence (whole entry): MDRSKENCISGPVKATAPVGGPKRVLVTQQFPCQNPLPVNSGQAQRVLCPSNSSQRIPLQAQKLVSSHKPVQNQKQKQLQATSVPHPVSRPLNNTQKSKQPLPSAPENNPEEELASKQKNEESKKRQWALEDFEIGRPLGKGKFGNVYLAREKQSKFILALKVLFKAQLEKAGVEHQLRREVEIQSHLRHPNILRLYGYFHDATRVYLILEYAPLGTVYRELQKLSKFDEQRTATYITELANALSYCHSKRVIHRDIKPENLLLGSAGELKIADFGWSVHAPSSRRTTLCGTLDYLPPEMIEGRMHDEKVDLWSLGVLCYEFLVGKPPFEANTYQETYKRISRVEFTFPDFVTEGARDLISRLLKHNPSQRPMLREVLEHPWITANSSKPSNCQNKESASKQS

[8] = target: T2, Transcription intermediary factor 1-alpha (Homo sapiens) (UniProt O15164)
T2 sequence (whole entry): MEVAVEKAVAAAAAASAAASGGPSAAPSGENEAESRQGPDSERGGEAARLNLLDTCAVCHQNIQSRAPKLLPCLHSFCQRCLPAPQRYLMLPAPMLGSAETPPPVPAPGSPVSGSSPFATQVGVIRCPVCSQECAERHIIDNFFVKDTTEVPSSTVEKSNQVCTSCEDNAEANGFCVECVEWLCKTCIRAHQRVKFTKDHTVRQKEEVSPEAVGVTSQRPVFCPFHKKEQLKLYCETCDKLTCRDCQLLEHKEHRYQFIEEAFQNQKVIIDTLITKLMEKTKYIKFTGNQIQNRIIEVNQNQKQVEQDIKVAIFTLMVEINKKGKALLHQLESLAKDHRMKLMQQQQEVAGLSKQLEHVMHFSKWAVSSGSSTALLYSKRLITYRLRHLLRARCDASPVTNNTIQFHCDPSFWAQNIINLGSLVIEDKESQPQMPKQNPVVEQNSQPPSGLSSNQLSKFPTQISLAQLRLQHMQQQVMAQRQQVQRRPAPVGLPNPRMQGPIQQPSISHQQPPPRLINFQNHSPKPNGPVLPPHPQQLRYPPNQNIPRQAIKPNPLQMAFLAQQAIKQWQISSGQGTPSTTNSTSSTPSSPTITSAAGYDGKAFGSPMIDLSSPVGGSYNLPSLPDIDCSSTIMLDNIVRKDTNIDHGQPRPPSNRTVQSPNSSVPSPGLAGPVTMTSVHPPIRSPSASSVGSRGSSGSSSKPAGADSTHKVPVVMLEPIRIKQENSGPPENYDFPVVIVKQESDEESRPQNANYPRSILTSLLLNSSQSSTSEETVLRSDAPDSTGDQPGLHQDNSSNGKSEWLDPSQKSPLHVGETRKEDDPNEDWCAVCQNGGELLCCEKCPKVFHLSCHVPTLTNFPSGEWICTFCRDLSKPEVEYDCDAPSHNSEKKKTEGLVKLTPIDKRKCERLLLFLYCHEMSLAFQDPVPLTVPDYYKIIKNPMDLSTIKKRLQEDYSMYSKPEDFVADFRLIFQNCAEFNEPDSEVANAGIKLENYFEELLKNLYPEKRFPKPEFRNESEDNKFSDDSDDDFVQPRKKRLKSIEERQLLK

Mitogen-activated protein kinase 1 (Homo sapiens), sequence (P28482 whole entry): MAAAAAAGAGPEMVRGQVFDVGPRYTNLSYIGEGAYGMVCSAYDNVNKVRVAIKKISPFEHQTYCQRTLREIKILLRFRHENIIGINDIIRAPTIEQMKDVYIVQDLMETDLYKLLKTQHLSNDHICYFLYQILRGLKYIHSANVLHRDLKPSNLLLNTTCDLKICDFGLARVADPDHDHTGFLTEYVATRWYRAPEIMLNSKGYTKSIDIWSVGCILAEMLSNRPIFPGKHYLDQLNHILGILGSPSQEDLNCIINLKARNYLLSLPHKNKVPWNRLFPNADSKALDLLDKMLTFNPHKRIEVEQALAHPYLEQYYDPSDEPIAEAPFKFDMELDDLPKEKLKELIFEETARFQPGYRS
Casein kinase I isoform delta (Homo sapiens), sequence (P48730 whole entry, looked up, canonical isoform): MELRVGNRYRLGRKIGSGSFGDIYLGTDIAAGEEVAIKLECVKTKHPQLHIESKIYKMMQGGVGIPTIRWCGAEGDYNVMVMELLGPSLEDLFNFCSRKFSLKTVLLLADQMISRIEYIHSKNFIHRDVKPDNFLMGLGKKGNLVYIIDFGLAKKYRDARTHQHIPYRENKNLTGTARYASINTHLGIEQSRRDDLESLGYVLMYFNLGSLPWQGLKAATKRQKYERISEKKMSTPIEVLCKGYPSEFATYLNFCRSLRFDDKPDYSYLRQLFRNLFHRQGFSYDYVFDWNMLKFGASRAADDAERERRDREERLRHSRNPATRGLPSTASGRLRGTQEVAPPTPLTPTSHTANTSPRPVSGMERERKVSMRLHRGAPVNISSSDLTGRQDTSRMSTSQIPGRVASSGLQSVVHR
Glycogen synthase kinase-3 beta (Homo sapiens), sequence (P49841 whole entry, looked up): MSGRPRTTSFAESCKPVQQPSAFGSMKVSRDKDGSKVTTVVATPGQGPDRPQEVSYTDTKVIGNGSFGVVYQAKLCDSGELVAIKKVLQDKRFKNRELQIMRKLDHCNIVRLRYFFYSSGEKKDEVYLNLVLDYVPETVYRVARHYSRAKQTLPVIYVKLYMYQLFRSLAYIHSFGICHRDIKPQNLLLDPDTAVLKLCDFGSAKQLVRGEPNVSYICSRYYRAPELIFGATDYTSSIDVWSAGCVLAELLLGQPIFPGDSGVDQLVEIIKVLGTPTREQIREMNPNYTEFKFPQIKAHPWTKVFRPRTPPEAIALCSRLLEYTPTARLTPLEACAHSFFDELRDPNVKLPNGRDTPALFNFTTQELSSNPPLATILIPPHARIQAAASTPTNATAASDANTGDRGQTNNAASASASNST
Tyrosine-protein kinase ABL1 (Homo sapiens), sequence (P00519 whole entry): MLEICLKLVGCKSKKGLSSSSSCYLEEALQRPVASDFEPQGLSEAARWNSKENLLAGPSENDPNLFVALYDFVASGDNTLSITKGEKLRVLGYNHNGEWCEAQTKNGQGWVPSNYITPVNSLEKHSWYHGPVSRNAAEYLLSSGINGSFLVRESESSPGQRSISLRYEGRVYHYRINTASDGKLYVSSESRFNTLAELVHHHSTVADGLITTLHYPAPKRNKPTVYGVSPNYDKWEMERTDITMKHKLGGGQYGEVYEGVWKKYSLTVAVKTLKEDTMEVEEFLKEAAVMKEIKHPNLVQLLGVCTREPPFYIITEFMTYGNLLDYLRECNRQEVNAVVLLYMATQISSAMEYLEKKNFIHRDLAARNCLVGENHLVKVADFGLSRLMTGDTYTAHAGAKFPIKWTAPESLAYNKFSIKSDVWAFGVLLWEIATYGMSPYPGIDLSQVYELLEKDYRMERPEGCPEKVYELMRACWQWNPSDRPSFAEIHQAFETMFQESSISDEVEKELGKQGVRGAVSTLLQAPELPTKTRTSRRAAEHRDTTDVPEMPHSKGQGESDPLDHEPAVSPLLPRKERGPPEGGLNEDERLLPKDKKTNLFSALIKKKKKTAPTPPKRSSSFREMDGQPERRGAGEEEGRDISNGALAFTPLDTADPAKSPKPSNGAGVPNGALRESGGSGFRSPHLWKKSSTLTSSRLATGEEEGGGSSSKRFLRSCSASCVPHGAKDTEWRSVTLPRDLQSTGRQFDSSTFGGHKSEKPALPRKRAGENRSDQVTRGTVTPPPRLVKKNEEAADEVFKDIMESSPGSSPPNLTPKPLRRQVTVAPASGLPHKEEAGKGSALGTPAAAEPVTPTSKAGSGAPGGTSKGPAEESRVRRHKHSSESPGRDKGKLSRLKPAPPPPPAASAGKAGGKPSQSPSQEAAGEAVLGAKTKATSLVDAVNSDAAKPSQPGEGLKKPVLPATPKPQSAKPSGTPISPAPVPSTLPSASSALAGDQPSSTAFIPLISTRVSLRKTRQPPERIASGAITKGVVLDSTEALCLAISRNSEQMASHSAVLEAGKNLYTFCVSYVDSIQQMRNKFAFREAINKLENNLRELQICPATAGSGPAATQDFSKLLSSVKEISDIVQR

Row | SMILES | ΔTm [1] | ΔTm [2] | ΔTm [3] | ΔTm [4] | ΔTm [5] | ΔTm [6] | ΔTm [7] | ΔTm [8]
1 | Cc1cc(C(=O)CN2CCCCC2)c(C)n1-c1ccc(Cl)cc1 | -0.03 °C | -2.43 °C | 0.02 °C | -0.16 °C | -0.07 °C | 0.08 °C | -1.42 °C | -0.41 °C
2 | C[C@@H](COCCC(=O)N1CCN(c2ncc(C(F)(F)F)cn2)CC1)Nc1cn[nH]c(=O)c1C(F)(F)F | 0.66 °C | -3.06 °C | -0.01 °C | -0.13 °C | 0 °C | 0.21 °C | -2.44 °C | -0.58 °C
3 | O=C(CNC(=O)[C@H](COP(=O)(O)O)NC(=O)CCc1c[nH]c2ccccc12)NCCCCc1ccccc1 | 0.34 °C | -3.51 °C | 0.72 °C | -0.09 °C | -0.2 °C | 0.17 °C | -1.56 °C | 0.45 °C
4 | Cc1ccsc1C(=CCCN1CCC[C@@H](C(=O)O)C1)c1sccc1C | 0.26 °C | 0.65 °C | 0.86 °C | -0.21 °C | -0.18 °C | 0.16 °C | -1.21 °C | 0.76 °C
5 | NC(=O)c1cnc(N[C@@H]2CCCC[C@@H]2N)nc1Nc1cccc(-n2nccn2)c1 | 3.49 °C | -1.09 °C | 5.92 °C | 6.3 °C | 5.98 °C | 4.33 °C | 2.17 °C | 0.1 °C
6 | O=C(NC1CCC1)c1ccc2nc(-c3cccc(NS(=O)(=O)NCCN4CCCCC4)c3)cn2c1 | 0.57 °C | -2.44 °C | 0.18 °C | -0.21 °C | -0.29 °C | 0.15 °C | -2.15 °C | 0.09 °C
7 | Cc1noc(C)c1-c1cc(Cl)c(Nc2ccccc2C(=O)O)c(Cl)c1 | 0.49 °C | 2.54 °C | -0.13 °C | -0.64 °C | -0.39 °C | 0.1 °C | -2.08 °C | -1.42 °C
8 | CC1=NN(c2ccc(C(=O)O)cc2)C(=O)/C1=C/c1ccc(-c2cc(C)c(C)cc2[N+](=O)[O-])o1 | 3.73 °C | -0.48 °C | 0.29 °C | 0.15 °C | 0.03 °C | 0.41 °C | -0.94 °C | -1.19 °C
9 | N=C(N)N/N=C/c1cccc(Cl)c1Cl | 0.36 °C | -1.26 °C | -0.05 °C | 0.55 °C | -0.98 °C | 0.2 °C | -0.81 °C | -0.47 °C
10 | Cc1cnc(-c2ccccc2C(C)C)nc1NCc1ccc(-n2ccnn2)cc1 | 0.32 °C | -1.87 °C | -0.07 °C | -7.36 °C | 0.1 °C | 0.55 °C | -2.6 °C | -0.58 °C
11 | CC(=O)N1CCN([C@H]2CCC[C@@H](NC(=O)c3cc4c(F)ccc(C)c4[nH]3)C2)CC1 | 0.05 °C | -1.42 °C | 0.08 °C | 0.26 °C | -1.37 °C | 0.01 °C | -0.09 °C | -1.38 °C
12 | COc1cc2c(NC3CCN(CC4CCCCC4)CC3)nc(N3CCCN(C(C)C)CC3)nc2cc1OCCCN1CCCCC1 | 0.33 °C | -0.97 °C | 0.51 °C | 0.17 °C | -0.33 °C | -0.16 °C | -0.14 °C | -0.74 °C
13 | O=C1/C(=N/Nc2ccc(S(=O)(=O)O)cc2)C(c2ccc([N+](=O)[O-])cc2)=NN1c1ccccc1 | 1.16 °C | -0.38 °C | -0.28 °C | 0.56 °C | -2.61 °C | 0 °C | -0.73 °C | -0.32 °C
14 | OC[C@H]1O[C@@H](c2ccc(Cl)c(Cc3ccc(OCCOC4CC4)cc3)c2)[C@H](O)[C@@H](O)[C@@H]1O | 0.7 °C | -2.67 °C | 0.19 °C | -1.19 °C | -0.38 °C | 0.15 °C | -2.84 °C | 0.19 °C
15 | Nc1ncnc2c1ncn2[C@@H]1O[C@H](C(=O)N2CCN(CC(=O)Nc3cccc4c3CNC4=O)CC2)[C@@H](O)[C@H]1O | 0.45 °C | -1.31 °C | -0.11 °C | 0.22 °C | -0.59 °C | 0.31 °C | -1.04 °C | -0.61 °C
16 | CCCCCCNC(=O)n1cc(F)c(=O)[nH]c1=O | 0.09 °C | -1.76 °C | -0.24 °C | -0.3 °C | -0.82 °C | 0.03 °C | -1.98 °C | 0.05 °C
